{"source": "PubChem BioAssay AID602281", "about": "(The Scripps Research Institute Molecular Screening Center, 2012)", "note": "Hit rate of the full screen: of about 360,000 compounds, about 2,900 (0.81%) were called active. Many of the other results were omitted from the sample, so actives are more common in it than they were. Unmarked numbers belong to inactive results.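 The calls were made as follows: active = inhibition above the mean inhibition across every tested compound plus 3 SD (cut at about 22% in these data); inactive = the rest.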"}
{"target": "Perilipin-5 (Homo sapiens) + 1-acylglycerol-3-phosphate O-acyltransferase ABHD5 (Homo sapiens) (UniProt Q00G26+Q8WTS1)", "sequence (Q00G26 whole entry, looked up)": "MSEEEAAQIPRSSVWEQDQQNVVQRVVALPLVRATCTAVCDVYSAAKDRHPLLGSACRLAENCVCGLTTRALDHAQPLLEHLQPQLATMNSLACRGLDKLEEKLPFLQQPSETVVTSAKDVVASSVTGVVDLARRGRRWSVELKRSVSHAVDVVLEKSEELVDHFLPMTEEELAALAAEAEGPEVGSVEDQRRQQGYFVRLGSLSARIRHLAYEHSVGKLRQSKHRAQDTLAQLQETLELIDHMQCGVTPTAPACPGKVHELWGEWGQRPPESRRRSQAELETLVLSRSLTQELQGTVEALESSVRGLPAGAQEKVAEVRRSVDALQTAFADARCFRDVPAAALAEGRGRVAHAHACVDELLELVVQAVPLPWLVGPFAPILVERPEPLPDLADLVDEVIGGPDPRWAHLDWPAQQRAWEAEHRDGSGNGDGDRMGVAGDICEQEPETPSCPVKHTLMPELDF", "sequence (Q8WTS1 whole entry, looked up)": "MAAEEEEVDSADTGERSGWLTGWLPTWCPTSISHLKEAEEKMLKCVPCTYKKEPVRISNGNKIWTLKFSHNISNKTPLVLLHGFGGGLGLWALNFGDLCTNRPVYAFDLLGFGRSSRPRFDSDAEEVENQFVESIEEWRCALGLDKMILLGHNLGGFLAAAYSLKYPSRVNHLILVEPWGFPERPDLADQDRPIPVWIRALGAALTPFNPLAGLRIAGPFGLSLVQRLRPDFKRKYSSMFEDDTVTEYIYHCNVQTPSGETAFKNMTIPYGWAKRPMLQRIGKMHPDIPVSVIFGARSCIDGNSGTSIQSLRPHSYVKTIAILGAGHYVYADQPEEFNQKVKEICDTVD", "assay": "ABHD5-PLIN5 interaction inhibitors, primary screen, cell lysate, split luciferase complementation, luminescence (AID 602281);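 also: 0% = DMSO only wells and the 100% control is not disclosed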", "conditions": "Split G. princeps luciferase complementation, 4 h, at 4 µM, hits give high values"}
{"smiles": "NC(=O)C1CCN(C(=O)CC2C(=O)NCCN2Cc2cccc(Oc3ccccc3)c2)CC1", "note": "(configuration not stated)", "inhibition": "4.81%"}
{"smiles": "CN(CC(=O)Nc1cccc2c1CCCC2)S(=O)(=O)c1ccc(Cl)cc1", "inhibition": "4.76%"}
{"smiles": "Cc1cn(C)c(=O)n(C)c1=O", "inhibition": "-0.3%"}
{"smiles": "COC(=O)Cc1ccc(OC(=O)C2CCN(S(=O)(=O)c3ccc(OC)c(OC)c3)CC2)cc1", "inhibition": "4.12%"}
{"smiles": "Nc1ccc2nc3c(=O)[nH]c(=S)[nH]c3nc2c1", "inhibition": "35% (active)"}
{"smiles": "Cc1cc(C(=O)NCCc2ccc(Cl)cc2)n(-c2ccccc2)n1", "inhibition": "1.98%"}
{"smiles": "O=c1[nH]c(/C=C\\c2cccc(C(F)(F)F)c2)nc(O)c1[N+](=O)[O-]", "inhibition": "42.7% (active)"}
{"smiles": "Cc1[nH]c(C)c(S(=O)(=O)N2CCN(c3cccc(C(F)(F)F)c3)CC2)c1C(=O)N1CCCCC1", "inhibition": "-3.87%"}
{"smiles": "Cc1nc(-c2ccc(Cl)cc2)sc1C(=O)CBr", "inhibition": "9.2%"}
{"smiles": "Cc1cc(SCC(=O)NCCN2C(=O)CSC2=O)nc2ccccc12", "inhibition": "1.93%"}
{"smiles": "Cc1ccc2c(c1)C1CN(C)CCC1N2S(=O)(=O)c1ccc(Oc2ccc([N+](=O)[O-])cc2)cc1", "note": "(configuration not stated)", "inhibition": "15.8%"}
{"smiles": "O=C(CSC1=NS(=O)(=O)c2cc(F)ccc2N1)Nc1ccccc1F", "inhibition": "-1.35%"}
{"smiles": "Cc1noc(C)c1NC(=O)Nc1ccc2c(c1)C(=O)N([C@H](C)CO)C[C@H](C)[C@@H](CN(C)S(=O)(=O)c1cn(C)cn1)O2", "inhibition": "3.26%"}
{"smiles": "COc1cccc(N2CC(NS(=O)(=O)c3cccs3)CC2=O)c1", "note": "(configuration not stated)", "inhibition": "0.8%"}
{"smiles": "Cc1cc(C)c(C#N)c(SCS(=O)c2ccc(C(C)(C)C)cc2)n1", "note": "(configuration not stated)", "inhibition": "5.68%"}
{"smiles": "COC(=O)C1=C(C)NC2=C(C(=O)c3ccccc32)C1c1ccc(-c2ccc(C(=O)O)cc2)o1", "note": "(configuration not stated)", "inhibition": "17.7%"}
{"smiles": "NC(=O)C1CCN(C(=O)c2ccc(-c3ccccc3)cc2)CC1", "inhibition": "5.48%"}
{"smiles": "Cc1cc(C)nc(S/C=C/C(=O)c2ccccc2)n1", "inhibition": "65.4% (active)"}
{"smiles": "COc1ccc(C(=O)COC(=O)CN2C(=O)C3CC=CCC3C2=O)c(OC)c1", "note": "(configuration not stated)", "inhibition": "-4.32%"}
{"smiles": "COc1ccccc1C(=O)Nc1nc2nc(-c3ccccc3)cc(=O)n2[nH]1", "inhibition": "-1.37%"}
{"smiles": "COC(=O)c1ccccc1Oc1c(F)c(F)nc(N2CCOCC2)c1F", "inhibition": "-7.97%"}
{"smiles": "O=S(=O)(/C=C/c1ccccc1)N1CCNCC1", "inhibition": "-10.8%"}
{"smiles": "O=C(/C=C/c1ccc(OCc2c(F)cccc2Cl)cc1)N1CCOCC1", "inhibition": "-6.95%"}
{"smiles": "COC(=O)C[C@H]1C=C[C@H](NC(=O)c2ccc(F)cc2)[C@@H](CO)O1", "inhibition": "7.9%"}
{"smiles": "CCOC(=O)/C(=C\\c1ccc([N+](=O)[O-])cc1)C(=O)c1cc(C(C)=O)c(Nc2ccccc2)s1", "inhibition": "-2.52%"}
{"smiles": "O=C(Nc1nccs1)C1CCN(S(=O)(=O)c2ccc(Cl)c(C(F)(F)F)c2)CC1", "inhibition": "-4.59%"}
{"smiles": "COc1ccc(-c2cc(C(F)(F)F)nc(S(C)(=O)=O)n2)cc1OC", "inhibition": "26.6% (active)"}
{"smiles": "C=C(C)C(=O)O[C@H]1C/C(C)=C\\C(=O)/C=C(\\C)[C@H](O)[C@@H]2OC(=O)C(=C)[C@@H]21", "inhibition": "27% (active)"}
{"smiles": "O=C(CS(=O)(=O)Cc1ccccc1)Nc1cccnc1", "inhibition": "-3.38%"}
{"smiles": "CCOC(=O)CSc1nc(C)c(Oc2ccc(Cl)cc2Cl)c(=O)[nH]1", "inhibition": "-1.81%"}
{"smiles": "Cc1ccn(C(CC(=O)c2ccc(Br)cc2)C(=O)O)n1", "note": "(configuration not stated)", "inhibition": "33.3% (active)"}
{"smiles": "Cc1ccc2[nH]c(=O)c(CC=C(Cl)Cl)c(C)c2c1", "inhibition": "1.26%"}
{"smiles": "COC(=O)c1nc(NC(=O)c2ccc(C(C)(C)C)cc2)n[nH]1", "inhibition": "81.5% (active)"}
{"smiles": "O=C1/C(=C\\c2ccc([N+](=O)[O-])cc2)CS(=O)(=O)C/C1=C/c1ccc([N+](=O)[O-])cc1", "inhibition": "76.2% (active)"}
{"smiles": "CNS(=O)(=O)c1cccc(C(=O)OCCCC(=O)c2ccccc2)c1", "inhibition": "5.65%"}
{"smiles": "Cc1ccc(C(c2sc3nc(C)nn3c2O)N2CCN(c3ccc(F)cc3)CC2)cc1", "note": "(configuration not stated)", "inhibition": "-0.55%"}
{"smiles": "O=C(N/N=C/C=C/c1ccco1)c1cccs1", "inhibition": "36.5% (active)"}
{"smiles": "CN(C)C(=O)c1ccc(NC(=O)c2ccccc2-c2ccccc2)cc1", "inhibition": "2.67%"}
{"smiles": "CCc1ccc(-c2cc(C)no2)cc1S(=O)(=O)NCCc1ccc(S(N)(=O)=O)cc1", "inhibition": "-2.59%"}
{"smiles": "O=C(O)CCn1cc(/C=C/C(=O)c2ccc(Cl)cc2)c(-c2cccc(Br)c2)n1", "inhibition": "22.9% (active)"}
{"smiles": "CCOc1ccc(CCN2C(=O)C(=O)N([C@@H](Cc3ccc(O)cc3)CN3CCC[C@H]3CN3C(=O)C(=O)NC[C@@H]3CC(C)C)C[C@@H]2Cc2ccccc2)cc1", "inhibition": "3.51%"}
{"smiles": "CCC(=O)NC(Nc1cc(C)ccn1)(C(F)(F)F)C(F)(F)F", "inhibition": "7.47%"}
{"smiles": "C=C(C)C(=O)Nc1cccc(C2=NOC3(C2)C[C@H](C(N)=O)N(C(=O)C(c2ccccc2)c2ccccc2)C3)c1", "note": "(some centres not stated)", "inhibition": "0.12%"}
{"smiles": "CCOC(=O)c1cccc(NC(=O)CCc2nnc3ccc(N4CCOCC4)nn23)c1", "inhibition": "-2.37%"}
{"smiles": "Fc1ccc(N2N=C(c3cccs3)CC2c2ccco2)c(F)c1", "note": "(configuration not stated)", "inhibition": "-11.2%"}
{"smiles": "O=C(Nc1nc(-c2ccco2)c(-c2ccco2)s1)c1ccco1", "inhibition": "25.3% (active)"}
{"smiles": "O=C(Nc1n[nH]c(C(F)(F)F)n1)c1cccs1", "inhibition": "3.2%"}
{"smiles": "Fc1ccc(Nc2nnns2)cc1", "inhibition": "-1.08%"}
{"smiles": "COc1ccc(C(C(=O)Nc2c(C)cccc2C)N2CCN(c3ccc(C)cc3)CC2)cc1", "note": "(configuration not stated)", "inhibition": "-0.48%"}
{"smiles": "CC(=O)Oc1ccc(N(C(C)=O)S(=O)(=O)c2ccc3ccccc3c2)cc1Br", "inhibition": "6.52%"}
{"smiles": "Cn1c(=O)[nH]c2c(c(C(=O)O)nn2C)c1=O", "inhibition": "18.8%"}
{"smiles": "COc1ccc(NC(=O)C2=C(C)NC(=O)NC2c2ccccc2[N+](=O)[O-])cc1", "note": "(configuration not stated)", "inhibition": "-1.09%"}
{"smiles": "O=C(Nc1cccc(Cl)c1Cl)c1ccccc1NC(=O)C1CC=CCC1C(=O)O", "note": "(configuration not stated)", "inhibition": "-5.77%"}
{"smiles": "Cc1ccc(N(C(=O)c2ccc(CN3CCOCC3)o2)C(C(=O)NCCC(C)C)c2cccs2)c(C)c1", "note": "(configuration not stated)", "inhibition": "5.44%"}
{"smiles": "O=[N+]([O-])/C=C/c1ccc2c(ccn2Cc2ccccc2)c1", "inhibition": "92% (active)"}
{"smiles": "COc1ccc(CN2CCN(Cc3cn(C)nc3-c3ccccc3)CC2CCO)c(C)c1C", "note": "(configuration not stated)", "inhibition": "8.28%"}
{"smiles": "Cc1cccc(C)c1NC(=O)C(c1ccc(C(F)(F)F)cc1)n1c(=O)c(-c2ccco2)nc2ccccc21", "note": "(configuration not stated)", "inhibition": "74.7% (active)"}
{"smiles": "CCC(C)CN1C(=O)CSCC1(C)C(=O)NCc1ccccc1", "note": "(configuration not stated)", "inhibition": "-0.17%"}
{"smiles": "FC(F)(F)c1cc(-c2ccco2)nc(NCc2ccc(Cl)cc2)n1", "inhibition": "-5.83%"}
{"smiles": "CC(C)c1nnc(NC(=O)C2CC(=O)N(CCc3ccc(F)cc3)C2)s1", "note": "(configuration not stated)", "inhibition": "-0.4%"}
{"smiles": "Cc1c(CCOC(=O)c2cc([N+](=O)[O-])ccc2Cl)sc[n+]1CCCCS(=O)(=O)[O-]", "inhibition": "7.78%"}
{"smiles": "O=Cc1ccc(OCc2cn3ccccc3n2)cc1", "inhibition": "-8.56%"}
{"smiles": "COc1cccc2sc(N(CCCN(C)C)C(=O)C(c3ccccc3)c3ccccc3)nc12", "inhibition": "43.5% (active)"}
{"smiles": "COC(=O)[C@@]1(Cc2ccc(F)cc2)[C@H]2c3cc(C(=O)N4CCCC4)n(C[C@H](O)CO)c3C[C@H]2CN1C(=O)c1ccccc1", "inhibition": "6.42%"}
{"smiles": "O=C(COC(=O)c1cnccn1)Nc1cccc2ccccc12", "inhibition": "-5.15%"}
{"smiles": "CCOc1cc(S(=O)(=O)NCc2ccc3c(c2)OCO3)ccc1F", "inhibition": "-2.91%"}
{"smiles": "OCc1ccc(-c2ccccc2)c(-c2ccccc2)c1", "inhibition": "-5.6%"}
{"smiles": "O=C(Cn1nnc(N2CCCCC2)n1)c1ccc(Cl)c(Cl)c1", "inhibition": "-2.6%"}
{"smiles": "NC(=O)C(Cc1ccccc1)NC(=O)C12CC3CC(CC(C3)C1)C2", "note": "(configuration not stated)", "inhibition": "-7.59%"}
{"smiles": "CCOC(=O)Cc1csc(NC(=O)CSc2nnc(-c3cccnc3)n2Cc2ccco2)n1", "inhibition": "5.88%"}
{"smiles": "Cn1c2ccccc2c2cc(/C=C(\\NC(=O)c3ccccc3)C(=O)NCC(=O)O)ccc21", "inhibition": "4.74%"}
{"smiles": "COc1ccc(/C=C/C(=O)c2cc(Br)ccc(=O)c2O)cc1", "inhibition": "22.1% (active)"}
{"smiles": "Cc1cc(C)c(C)c(S(=O)(=O)Nc2ccc(O)cc2)c1C", "inhibition": "4.3%"}
{"smiles": "Cc1ccccc1CN1C[C@@H]2C[C@@H](c3cn(C)nc3-c3ccccc3)N3CCC[C@@]23C1=O", "inhibition": "22.1% (active)"}
{"smiles": "COc1cccc(-c2sc3ccc(OC)cc3c2-c2ccc(OCCN3CCCCC3)cc2)c1", "inhibition": "14.8%"}
{"smiles": "Cc1ccccc1/C=C\\c1nc(O)c([N+](=O)[O-])c(=O)[nH]1", "inhibition": "15.6%"}
{"smiles": "O=C(NCc1cccc(Cl)c1)C1=CC=CN2CCS(=O)(=O)N=C12", "inhibition": "-4.23%"}
{"smiles": "COc1cc(C(=O)NNC(=O)c2ccc(S(=O)(=O)N3CCCCC3)cc2)cc(OC)c1OC", "inhibition": "0.06%"}
{"smiles": "CCn1c(SC)nc(O)c(C(c2ccc(OC)c(O)c2)c2c(O)nc(SC)n(CC)c2=O)c1=O", "inhibition": "30.9% (active)"}
{"smiles": "Cc1ccc(-c2ccc(CN3C(C(C)C)C(=O)N(Cc4cn(CCC5OCCCO5)nn4)CCS3(=O)=O)cc2)cc1", "note": "(configuration not stated)", "inhibition": "-3.62%"}
{"smiles": "CC(N)C12CC3CC(CC(O)(C3)C1)C2", "note": "(configuration not stated)", "inhibition": "-6.3%"}
{"smiles": "CC[C@]12c3[nH]c4cc(CCC(=O)N(C)C)ccc4c3CCN1C(=O)[C@@H](CC(=O)NCCCN(C)C)C[C@@H]2C(=O)N1CCN(C(=O)c2ccco2)CC1", "inhibition": "-4.19%"}
